Laboratory results published in PubChem BioAssay.
Unmarked numbers belong to inactive results. The source made the active and inactive calls.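 The calls were made as follows, unless noted: active = mean inhibition above 46.5%, the solvent-only control mean plus 3 SD; inactive = the rest.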

What follows are molecules tested on transactivating tegument protein VP16 (Human herpesvirus 1) (assay: compounds suppressing VP16-driven luciferase signal – cell-based, luminescence, single concentration, counter-screen for SRC2 inhibitor project (AID 652007; in the data active = inhibition above about 36%)). Conditions: cell-based VP16 transactivation luciferase reporter, at 8.9 µM, stronger effect = higher value.
`COc1ccc(-c2nc(NC(=O)C3CC(=O)N(c4ccc5c(c4)OCCO5)C3)sc2C)cc1` (centres undefined) was tested, and the inhibition was -6.3%.
Molecule `NCCOc1ccc(C2CCCCC2)cc1` has an inhibition of -53.7%.
For `COc1cc(C(O)c2nc(-c3ccncc3)cs2)ccc1F` (centres undefined), the inhibition was 4.64%.
`CCC(C)(C(=O)NC1CCCCC1)N(Cc1cccs1)C(=O)CC1NC(=O)NC1=O` (centres undefined) gave an inhibition of -9.62%.
`CCOC(=O)C1CCCN(C(=O)CCNS(=O)(=O)c2ccc(Br)cc2)C1` (centres undefined) was tested, and the inhibition was 10.6%.
Molecule `CN(C)c1ccc(C2Nc3ccccc3C(=O)N2CCCN2CCOCC2)cc1` (centres undefined) has an inhibition of -12.2%.
`CC(C)C(=O)Nc1cccc2nsnc12` gave an inhibition of -7.28%.
With `CCOC(=O)[C@]12CCC=C1N(CCC1=CCCCC1)C(=O)[C@H](CC(=O)N1CCC(c3ccccc3)CC1)C2` the inhibition was 1.35%.
In the case of `CCC(Cc1ccccc1)NC(=O)C1CCN(c2nn3c(=O)cc(C)nc3s2)CC1` (centres undefined), the inhibition is reported as -17.6%.
`O=S(=O)(Cc1ccccc1Cl)NCCc1ccc(F)cc1` gave an inhibition of -11.3%.
In the case of `Cc1ccccc1N(Cc1cc(=O)[nH]c2ccccc12)C(=O)CCl`, the inhibition is reported as 44.6% (active).
In the case of `O=c1[nH]c2ccc(Br)cc2c(=O)o1`, the inhibition is reported as 44.5% (active).
For `COc1ccc(NC(=O)C2(C)Cc3c(-c4cccc(C(F)(F)F)c4)ccnc3O2)cn1` (centres undefined), the inhibition was -0.87%.
Work on `O=S1(=O)CCS(=O)(=O)C1c1ccccc1` yielded an inhibition of 15.8%.
With `COc1cc(OC)cc(-c2cc3nc(C)c(CCC(=O)NCc4ccccc4)c(C)n3n2)c1` the inhibition was 66.8% (active).
`Cc1cc(-c2ccccc2)n(-c2cc(N/N=C/c3ccccc3O)ncn2)n1` was tested, and the inhibition was -0.63%.
In the case of `CC(=O)Nc1ccc(NC(=O)c2ccc(-c3ccnn3C)c3ccoc23)cc1`, the inhibition is reported as -6.57%.
`Cc1cc(C(=O)COC(=O)c2ccc(O)cc2O)c(C)n1-c1ccc(OC(F)F)cc1` showed an inhibition of 12.6%.
In the case of `CCOc1ccc(-c2cc(CCCC(=O)NCc3ccc(C)cc3)no2)cc1`, the inhibition is reported as 31.4%.
In the case of `CC(C)(C)c1nnc2sc(SCC(=O)c3cccs3)nn2c1=O`, the inhibition is reported as 15.5%.
For `O=C(O)c1ccccc1C(=O)Nc1ccc(Oc2ccc3ccccc3c2)cc1`, the inhibition was 36.4% (active).
`O=c1oc2ccc(C#CC3(O)CCCCC3)cc2cc1-n1cc(-c2ccccn2)nn1` was tested, and the inhibition was -8.43%.
Work on `CCOC(=O)C1=C[C@@H](C(C)(C)C)N(S(=O)(=O)c2ccc(C)cc2)[C@H]1c1ccc(Cl)c(Cl)c1` yielded an inhibition of 7.53%.
For `COc1cc(NC(=O)CSCC(=O)Nc2cccc(C(F)(F)F)c2)c(Cl)cc1Cl`, the inhibition was 5.02%.

What follows are molecules tested against Nuclear receptor coactivator 2 (Homo sapiens) (UniProt Q15596) (assay: inhibition of GAL4-SRC2 driven luciferase expression – cell-based, luminescence, HEK293, triplicate, confirmation (AID 652008;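 also: 0% = DMSO-treated cells and 100% = Gossypol at 36 µM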)). Conditions: HEK293 GAL4-SRC2 luciferase reporter, at 8.9 µM, stronger effect = higher value.
Chain of Nuclear receptor coactivator 2 (Homo sapiens) (Q15596 whole entry, looked up, the tested form may be a part): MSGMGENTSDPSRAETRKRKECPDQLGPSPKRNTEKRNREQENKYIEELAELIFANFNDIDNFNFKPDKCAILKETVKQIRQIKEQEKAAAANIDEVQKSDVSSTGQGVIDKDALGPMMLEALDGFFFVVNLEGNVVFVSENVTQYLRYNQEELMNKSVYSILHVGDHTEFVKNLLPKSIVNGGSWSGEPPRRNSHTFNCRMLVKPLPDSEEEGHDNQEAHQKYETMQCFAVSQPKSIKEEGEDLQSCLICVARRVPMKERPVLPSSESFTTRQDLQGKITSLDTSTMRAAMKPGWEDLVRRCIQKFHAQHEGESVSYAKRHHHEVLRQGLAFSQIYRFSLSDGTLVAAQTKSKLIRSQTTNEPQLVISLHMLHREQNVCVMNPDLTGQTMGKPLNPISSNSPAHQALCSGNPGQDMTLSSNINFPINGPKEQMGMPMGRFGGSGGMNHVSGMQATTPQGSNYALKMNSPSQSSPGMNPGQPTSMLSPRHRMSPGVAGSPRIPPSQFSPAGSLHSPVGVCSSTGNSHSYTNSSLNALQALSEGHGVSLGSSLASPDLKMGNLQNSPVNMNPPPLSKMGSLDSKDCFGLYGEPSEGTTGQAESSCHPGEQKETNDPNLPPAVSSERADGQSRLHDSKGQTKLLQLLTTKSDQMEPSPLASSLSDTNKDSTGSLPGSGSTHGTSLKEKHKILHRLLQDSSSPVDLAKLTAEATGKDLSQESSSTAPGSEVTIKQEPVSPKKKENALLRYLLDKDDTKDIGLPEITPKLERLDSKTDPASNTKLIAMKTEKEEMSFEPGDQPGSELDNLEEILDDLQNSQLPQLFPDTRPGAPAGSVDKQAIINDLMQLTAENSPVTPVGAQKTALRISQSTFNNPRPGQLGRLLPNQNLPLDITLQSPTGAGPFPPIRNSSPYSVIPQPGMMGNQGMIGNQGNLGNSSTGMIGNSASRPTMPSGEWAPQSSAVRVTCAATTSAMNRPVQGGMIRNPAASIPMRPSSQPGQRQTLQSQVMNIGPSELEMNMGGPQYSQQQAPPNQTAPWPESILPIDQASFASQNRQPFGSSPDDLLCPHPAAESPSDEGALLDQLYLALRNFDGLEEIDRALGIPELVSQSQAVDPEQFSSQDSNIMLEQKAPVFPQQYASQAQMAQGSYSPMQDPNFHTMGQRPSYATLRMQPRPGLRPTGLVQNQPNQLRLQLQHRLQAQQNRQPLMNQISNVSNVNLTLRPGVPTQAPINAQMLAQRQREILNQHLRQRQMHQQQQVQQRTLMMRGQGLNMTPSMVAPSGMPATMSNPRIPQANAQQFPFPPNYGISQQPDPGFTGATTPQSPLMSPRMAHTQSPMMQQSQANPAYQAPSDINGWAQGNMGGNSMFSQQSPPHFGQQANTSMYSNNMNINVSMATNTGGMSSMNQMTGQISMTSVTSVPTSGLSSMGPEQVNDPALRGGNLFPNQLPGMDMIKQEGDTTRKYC
For `CC(=O)c1cccc(NC(=O)c2ccccc2N(C)S(=O)(=O)c2ccc(C)cc2)c1`, the inhibition was 0.15%.
Work on `CC(C)(C)c1ccc(C(=O)CCC(=O)OCC(=O)NCCc2ccc(S(N)(=O)=O)cc2)cc1` yielded an inhibition of 37.1%.
Work on `COc1ccc(OCCCCn2c(CO)nc3ccccc32)cc1` yielded an inhibition of -14.2%.
In the case of `Fc1ccc(CNC2CCN(Cc3ccccc3)CC2)cc1`, the inhibition is reported as -3.44%.
With `Cc1ccc([C@@H]2CC=C(C(=O)O)[C@H](c3ccccc3)N2S(=O)(=O)c2ccccc2C)cc1` the inhibition was -13%.
Molecule `C[C@@H]1CNCCN1c1ccc(N2CCN(Cc3ccccc3)[C@@H](C)C2)c(C#N)c1` has an inhibition of 17.3%.
With `O=C(O)CCCCCCCCCCC1CCC(O)C1O` (centres undefined) the inhibition was 65.3% (active).
For `CN(C)CCCN(C(=O)CCOc1ccccc1)c1nc2c(F)cccc2s1`, the inhibition was 20.6%.
With `CN1C(=O)C(c2cn(C)c3ccccc23)(c2cn(C)c3ccccc23)c2cc(F)ccc21` the inhibition was -37.4%.
`CC(=C\c1ccccc1)/C=C1/SC(=S)N(CCCC(=O)O)C1=O` was tested, and the inhibition was 79.2% (active).
For `C=C(C)C(=O)OC1(C(F)(F)F)Oc2cc(C)ccc2NC1=O` (centres undefined), the inhibition was 17.5%.
In the case of `CCOc1ccc(NC(=O)c2ccccn2)cc1`, the inhibition is reported as 25.7%.
`CCCSc1ccc2nc(-c3ccccc3)cn2c1` was tested, and the inhibition was 58% (active).
`CCC(=O)N1N=C(c2cccs2)CC1c1ccc(C)cc1` (centres undefined) gave an inhibition of -13.8%.
Molecule `CC(=O)Nc1c([N+](=O)[O-])cc(C)c(Cl)c1[N+](=O)[O-]` has an inhibition of 3.8%.
`O=C(OC12CCCN(C1)/C(=C/c1ccncc1)C2)c1ccc(Cl)cc1` (centres undefined) showed an inhibition of 25.9%.
In the case of `COc1ccc(-c2nc(NC(=O)C3CC(=O)N(c4ccc5c(c4)OCCO5)C3)sc2C)cc1` (centres undefined), the inhibition is reported as 50.7% (active).
`NCCOc1ccc(C2CCCCC2)cc1` showed an inhibition of 23%.
For `COc1cc(C(O)c2nc(-c3ccncc3)cs2)ccc1F` (centres undefined), the inhibition was 20.8%.
`CCC(C)(C(=O)NC1CCCCC1)N(Cc1cccs1)C(=O)CC1NC(=O)NC1=O` (centres undefined) showed an inhibition of -11.8%.
`CCOC(=O)C1CCCN(C(=O)CCNS(=O)(=O)c2ccc(Br)cc2)C1` (centres undefined) was tested, and the inhibition was -4.97%.
Molecule `CN(C)c1ccc(C2Nc3ccccc3C(=O)N2CCCN2CCOCC2)cc1` (centres undefined) has an inhibition of 2.92%.
In the case of `CC(C)C(=O)Nc1cccc2nsnc12`, the inhibition is reported as 5.54%.
`CCOC(=O)[C@]12CCC=C1N(CCC1=CCCCC1)C(=O)[C@H](CC(=O)N1CCC(c3ccccc3)CC1)C2` was tested, and the inhibition was -24.7%.
`CCC(Cc1ccccc1)NC(=O)C1CCN(c2nn3c(=O)cc(C)nc3s2)CC1` (centres undefined) gave an inhibition of -18.8%.
`O=S(=O)(Cc1ccccc1Cl)NCCc1ccc(F)cc1` gave an inhibition of -1.95%.
`Cc1ccccc1N(Cc1cc(=O)[nH]c2ccccc12)C(=O)CCl` was tested, and the inhibition was 76.7% (active).
In the case of `O=c1[nH]c2ccc(Br)cc2c(=O)o1`, the inhibition is reported as 34.9%.
`COc1ccc(NC(=O)C2(C)Cc3c(-c4cccc(C(F)(F)F)c4)ccnc3O2)cn1` (centres undefined) was tested, and the inhibition was -0.12%.
`O=S1(=O)CCS(=O)(=O)C1c1ccccc1` gave an inhibition of -3.12%.
In the case of `COc1cc(OC)cc(-c2cc3nc(C)c(CCC(=O)NCc4ccccc4)c(C)n3n2)c1`, the inhibition is reported as 72.1% (active).
`Cc1cc(-c2ccccc2)n(-c2cc(N/N=C/c3ccccc3O)ncn2)n1` was tested, and the inhibition was 51.5% (active).
`CC(=O)Nc1ccc(NC(=O)c2ccc(-c3ccnn3C)c3ccoc23)cc1` showed an inhibition of 26.4%.
Molecule `Cc1cc(C(=O)COC(=O)c2ccc(O)cc2O)c(C)n1-c1ccc(OC(F)F)cc1` has an inhibition of 35.1%.
In the case of `CCOc1ccc(-c2cc(CCCC(=O)NCc3ccc(C)cc3)no2)cc1`, the inhibition is reported as 60.2% (active).
`CC(C)(C)c1nnc2sc(SCC(=O)c3cccs3)nn2c1=O` showed an inhibition of 30%.
`O=C(O)c1ccccc1C(=O)Nc1ccc(Oc2ccc3ccccc3c2)cc1` gave an inhibition of 28%.
Molecule `O=c1oc2ccc(C#CC3(O)CCCCC3)cc2cc1-n1cc(-c2ccccn2)nn1` has an inhibition of -3.27%.
Molecule `CCOC(=O)C1=C[C@@H](C(C)(C)C)N(S(=O)(=O)c2ccc(C)cc2)[C@H]1c1ccc(Cl)c(Cl)c1` has an inhibition of 17.4%.
`COc1cc(NC(=O)CSCC(=O)Nc2cccc(C(F)(F)F)c2)c(Cl)cc1Cl` showed an inhibition of 5.14%.
